Source: PubChem BioAssay AID1159580 (chemical genetic matrix, 2015)
Hit rate of the full screen: of about 5,500 compounds, about 2,000 (36%) were called active. Roughly 18% stayed inconclusive and do not appear here. Cut-off read from the data, not from the text of the source: active = normalized growth mostly below about 0.91 (no sharp cut-off); inconclusive = no clear call, values can overlap the other calls; inactive = mostly above about 0.92. The list shows a part of the results.

Assay: chemical genetic growth profiling, strain panel (AID 1159580);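 note: tested at 20 µM; growth read once vehicle control cultures reached saturation at 30 °C; 1 = growth at the plate median or of vehicle wells; lower values mean less growth of the strain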
Conditions: S. cerevisiae deletion strains, growth OD

Measured: normalized growth

C#C[C@]1(O)CCC2C3CCc4cc(OC)ccc4C3CC[C@@]21C (stereo not given in full)
inactive: locus YAL021C, strain ccr4, hits give low values 1.02 | locus YAL026C, strain drs2, hits give low values 0.956 | locus YAL030W, strain snc1, hits give low values 0.987 | locus YBL061C, strain skt5, hits give low values 0.968 | locus YBR009C, strain hhf1, hits give low values 0.933 | locus YBR171W, strain sec66, hits give low values 0.959 | locus YBR231C, strain swc5, hits give low values 0.953 | locus YBR279W, strain paf1, hits give low values 0.967 | locus YCL011C, strain gbp2, hits give low values 0.923 | locus YCL061C, strain MRC1, hits give low values 0.937 | locus YCL069W, strain vba3, hits give low values 0.976 | locus YCR088W, strain abp1, hits give low values 0.972 | locus YDL005C, strain med2, hits give low values 0.985 | locus YDL040C, strain nat1, hits give low values 0.982 | locus YDR001C, strain nth1, hits give low values 0.982 | locus YDR069C, strain doa4, hits give low values 1.01 | locus YDR159W, strain sac3, hits give low values 0.949 | locus YDR195W, strain ref2 1.01 | locus YDR297W, strain sur2, hits give low values 0.994 | locus YDR334W, strain swr1, hits give low values 0.983 | locus YDR335W, strain msn5, hits give low values 0.998 | locus YEL003W, strain gim4, hits give low values 0.984 | locus YEL037C, strain rad23, hits give low values 0.968 | locus YEL061C, strain CIN8 (second series), hits give low values 0.972 | locus YER015W, strain faa2, hits give low values 0.991 | locus YER016W, strain bim1, hits give low values 0.99 | locus YER111C, strain swi4, hits give low values 0.969 | locus YER155C, strain BEM2 (second series), hits give low values 0.923 | locus YFR010W, strain ubp6, hits give low values 0.962 | locus YGL167C, strain pmr1, hits give low values 0.972 | locus YGL173C, strain kem1, hits give low values 0.98 | locus YGL227W, strain vid30, hits give low values 0.987 | locus YGL240W, strain doc1, hits give low values 0.963 | locus YGL253W, strain hxk2, hits give low values 0.912 | locus YHR013C, strain ard1, hits give low values 0.926 | locus YHR027C, strain rpn1, hits give low values 0.987 | locus YHR030C, strain SLT2, hits give low values 0.974 | locus YHR079C, strain IRE1, hits give low values 0.987 | locus YJL092W, strain hpr5, hits give low values 0.96 | locus YJL095W, strain BCK1 (second series), hits give low values 0.975 | locus YJL095W, strain BCK1, hits give low values 0.975 | locus YJL115W, strain asf1, hits give low values 0.988 | locus YJL129C, strain trk1, hits give low values 0.965 | locus YJL154C, strain vps35, hits give low values 0.983 | locus YJL164C, strain tpk1, hits give low values 0.923 | locus YJL166W, strain qcr8, hits give low values 0.923 | locus YJL187C, strain SWE1, hits give low values 0.987 | locus YJR066W, strain TOR1, hits give low values 0.933 | locus YKL160W, strain elf1, hits give low values 0.913 | locus YKR026C, strain gcn3, hits give low values 0.988 | locus YKR091W, strain srl3, hits give low values 0.975 | locus YLL001W, strain dnm1, hits give low values 0.903 | locus YLL026W, hits give low values 0.979 | locus YLL041C, strain sdh2, hits give low values 0.986 | locus YLR027C, strain aat2, hits give low values 0.969 | locus YLR113W, strain HOG1, hits give low values 0.931 | locus YLR221C, strain rsa3, hits give low values 0.912 | locus YLR258W, strain gsy2, hits give low values 0.956 | locus YLR320W, strain mms22, hits give low values 0.902 | locus YLR342W, strain FKS1, hits give low values 0.952 | locus YLR357W, strain rsc2, hits give low values 0.909 | locus YLR370C, strain arc18, hits give low values 0.966 | locus YLR384C, strain iki3, hits give low values 0.986 | locus YML120C, strain ndi1, hits give low values 0.933 | locus YMR058W, strain fet3, hits give low values 0.935 | locus YMR125W, strain sto1, hits give low values 0.951 | locus YMR129W, hits give low values 0.977 | locus YMR205C, strain PFK2, hits give low values 0.923 | locus YMR231W, strain pep5, hits give low values 0.993 | locus YNL183C, strain NPR1, hits give low values 0.917 | locus YNL209W, strain ssb2, hits give low values 0.974 | locus YNL248C, strain rpa49, hits give low values 0.951 | locus YNL322C, strain KRE1 (second series), hits give low values 0.964 | locus YNR049C, strain mso1, hits give low values 0.983 | locus YOR001W, strain rrp6, hits give low values 1 | locus YOR070C, strain gyp1, hits give low values 0.951 | locus YOR080W, strain dia2, hits give low values 0.999 | locus YOR083W, strain WHI5, hits give low values 0.919 | locus YOR106W, strain vam3, hits give low values 0.969 | locus YOR231W, strain MKK1, hits give low values 0.958 | locus YOR265W, strain rbl2, hits give low values 0.969 | locus YOR270C, strain vph1, hits give low values 0.949 | locus YOR290C, strain snf2, hits give low values 0.874 | locus YPL051W, strain arl3, hits give low values 0.923 | locus YPL078C, strain atp4, hits give low values 0.902 | locus YPL106C, strain sse1, hits give low values 0.913 | locus YPL240C, strain hsp82, hits give low values 0.985 | locus YPL256C, strain CLN2, hits give low values 0.973
active: locus YBR023C, strain chs3, hits give low values 0.913 | locus YCL016C, strain dcc1, hits give low values 0.912 | locus YDR137W, strain rgp1, hits give low values 0.839 | locus YDR392W, strain spt3, hits give low values 0.614 | locus YHR142W, strain chs7, hits give low values 0.866 | locus YLR262C, strain YPT6 (second series), hits give low values 0.798 | locus YNL071W, strain lat1, hits give low values 0.89
